Assay outcomes as filed in PubChem.
An excerpt weighted towards active compounds, which were near 14% of everything screened.
Shiga toxin inh: Shiga toxin inhibition | Vero cells, Shiga toxin protein synthesis inhibition reporter | inhibition, % at 38.7 µM | 290,000 compounds, 9.2% hits | AID 2315; in the data active = inhibition mostly above about 28%, no sharp cut-off; inactive = mostly below about 43%; note: 0% is about no effect
NS1 function inh: influenza NS1 inhibition | Potency, µM (highest dose often 46.1 µM), for the others: at the highest dose activity, positive = more growth | 270,000 compounds, 0.4% hits | AID 2326; calls by dose curve; note: potency is the fitted concentration of half-maximal effect; actives are rising curves; nearly all actives have a fitted effect of over 50% in size
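Compounds were scored for reversing the slow growth caused by influenza A NS1 in S. cerevisiae, measured by optical density at 600 nm. Assay medium contained 2% galactose at pH 6.0; NS1-free yeast of the same strain were the positive control.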
FBPA Giardia inh: blocks Giardia fructose-bisphosphate aldolase activity; A8B2U2; purified Giardia FBPA; Potency, µM (titrated, usually from 59.6 µM), for inactives: at the highest dose activity, negative = inhibition, most hits filed as inhibitors; 290,000 compounds, 0.71% hits; AID 2451; note: potency is the fitted concentration of half-maximal effect; % is set by controls: 0 for no effect and ±100 for the full control effect; nearly all actives have a fitted effect of over 55% in size
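Giardia FBPA (40 nM reagent) was preincubated 10 min at RT with compound (up to 57.5 uM final), then substrate plus GAPDH/TPI/NAD/arsenate coupling system with diaphorase/resazurin was added; resorufin fluorescence (525/598 nm) was read after 20 min.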
LmPK inhibitor: inhibitors of Leishmania mexicana pyruvate kinase; purified LmPK, Kinase-Glo ATP luminescence, 1 h; 290,000 compounds, 0.37% hits; Q27686; Potency, µM (titrated, usually from 57.5 µM), inactives show at the top dose activity change, negative = inhibition, most hits filed as inhibitors; AID 1721; note: potency is the fitted concentration of half-maximal effect; % is set by controls: 0 for no effect and ±100 for the full control effect
Target sequence (Q27686 whole entry, looked up): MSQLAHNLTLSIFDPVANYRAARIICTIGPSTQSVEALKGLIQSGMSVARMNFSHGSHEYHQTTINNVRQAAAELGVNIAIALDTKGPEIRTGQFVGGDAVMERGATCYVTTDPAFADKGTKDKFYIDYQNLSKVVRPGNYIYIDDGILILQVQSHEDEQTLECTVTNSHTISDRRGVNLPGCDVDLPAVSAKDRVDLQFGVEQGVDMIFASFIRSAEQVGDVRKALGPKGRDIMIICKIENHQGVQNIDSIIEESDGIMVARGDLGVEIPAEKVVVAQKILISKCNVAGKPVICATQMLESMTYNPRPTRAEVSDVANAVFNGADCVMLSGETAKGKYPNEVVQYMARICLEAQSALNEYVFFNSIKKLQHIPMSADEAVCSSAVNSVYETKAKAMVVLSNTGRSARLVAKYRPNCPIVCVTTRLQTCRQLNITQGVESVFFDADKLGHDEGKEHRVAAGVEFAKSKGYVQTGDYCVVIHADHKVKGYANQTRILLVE
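qHTS format; LmPK 0.1 nM; substrates PEP 0.5 mM and ADP 0.1 mM. One-hour room-temperature incubation, then coupled luciferase luminescence; 0.5 nM enzyme wells mark activation.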
Cycloheximide cs: counter-screen hit for Shiga toxin inhibitors, cycloheximide; cell reporter, cycloheximide protein synthesis inhibition counterscreen; max response, %; 300,000 compounds, 12% hits; AID 2314; in the data active = max response mostly above about 13%, no sharp cut-off; inactive = mostly below about 14%; note: read at 38.3 µM for the half of the compounds with a filed dose; 0% is about no effect
An asterisk follows results filed as active; ? = inconclusive; . = not tested or not shown; [ ] = remark or other dose. Unless noted, calls come from the whole dose curve; as a rule, active = well fitted curve in the direction sought with a large enough effect; inconclusive = small, poorly fitted or top-dose-only effect, or another doubt; inactive = no such curve, though single readings can be large; an effect the other way counts as inactive or inconclusive.

SMILES	Shiga toxin inh	NS1 function inh	FBPA Giardia inh	LmPK inhibitor	Cycloheximide cs
CCOC(=O)c1cnc2c(ccc3ccccc32)c1Cl	121.1*	-8.5%	3.0%	2.8%	21.4*
O=C1CC(c2ccc3c(c2)OCCO3)Oc2ccccc21 (stereo unspecified)	80.1*	-10.3%	-1.9%	0.2%	51.6*
O=C(Nc1ccccc1C(=O)O)c1cccc(N2C(=O)c3ccccc3C2=O)c1	-3.8	24.4%	-7.6%	-5.6%	-3.6
CC(C)CCn1c(=O)c2ccccc2n2c(CCl)nnc12	1.9	-0.1%	-0.1%	-3.9%	7.4
Cc1ccc(C(=O)N/N=C2\CC3CC=CC23)c(C)c1 (stereo unspecified)	132.7*	.	-0.9%	2.4%	62.6*
Cc1ccc(-n2nc3ccc(NC(=O)/C=C/c4ccco4)cc3n2)cc1	74.1*	9.8%	-3.1%	0.4%	21.8*
CN1C(=O)CC(=O)N(C)c2cc(S(=O)(=O)N(C)Cc3ccccc3)ccc21	-1.4	6.3%	.	3.6%	-2.2
CCN(CC)c1ccc(/C=N/NC(=O)c2cnccn2)cc1	108.3*	.	-4.8%	0.9%[11.5 µM]	42.1*
Cc1ccc(OCc2ccc(C(=O)Nc3nccs3)o2)cc1C	46.9	15.7%	.	6.9%	24.9*
CC(=O)Nc1ccc(NS(=O)(=O)c2ccc(CN3C(=O)c4cccnc4C3=O)cc2)cc1	-12.2	0.1%	14.6%	-2.2%	5.4
O=C(Nc1nc2ccccc2[nH]1)NC1CCCCC1	81.2*	2.2%	4.0%	-0.6%	45.7*
COc1cccc(Nc2ccc(Nc3cccc(OC)c3)nn2)c1	-3.9	-2.3%	-11.6%	5.0%	-3.5
Cn1nccc1C(=O)N(CCN1CCCCC1)CC1CCCN(C2CCCC2)C1 (stereo unspecified)	23.1	-3.5%	6.0%	0.8%	22.6*
Nc1nonc1-n1nnc(C(=O)N/N=C/c2ccc(Cl)cc2Cl)c1CN1CCOCC1	18.0	18.1%	-0.4%	0.8%	-2.2
Cc1ccc(/C=C2\SC(=S)N(/N=C/c3cc([N+](=O)[O-])ccc3O)C2=O)o1	23.7	.	-24.1%	-7.7%	19.3*
COc1ccc(NC(C)=O)cc1S(=O)(=O)Nc1ccc2c(c1)OCCO2	16.9	-1.9%	10.2%	0.3%	24.1*
CCN(CC)C1CCN(C(=O)c2ccc3nc(Cc4ccc(OC)cc4)oc3c2)C1 (stereo unspecified)	-5.5	8.4%	0.1%	-3.2%	-3.4
NC(=O)c1c(NC(=O)c2cnccn2)sc2c1CCCC2	32.0	.	-1.9%	0.0%	16.4*
CCN(CC)S(=O)(=O)c1cccc(NC(=O)COC(=O)C2CC3C=CC2C3)c1 (stereo unspecified)	15.2	-9.5%	-5.1%	-0.2%	1.6
O=c1cc(-c2ccccc2)[nH]c2ccc(F)cc12	17.3	5.0%	-0.8%[136 µM]	5.8%	15.8
CCCCc1nnc(SC(C)C(=O)Nc2nccs2)n1C (stereo unspecified)	-5.3	8.8%	.	-1.9%	-3.5
Fc1cccc(/C=N/Nc2nccnc2Cl)c1	97.9*	-17.1%	?	?	48.5*
N#Cc1ccc(CO/N=C/c2ccccc2)cc1	76.3*	.	1.6%	-3.9%	40.9*
O=C(NCC1CCCO1)c1ccc(-c2cccc(C(F)(F)F)c2)o1 (stereo unspecified)	-21.8	-1.9%	.	1.6%	12.4
COc1cc2c3cc1Oc1c(O)c(OC)cc4c1[C@@H](Cc1ccc(cc1)Oc1cc(ccc1O)C[C@H]3N(C)CC2)N(C)CC4	.	-5.1%	.	.	.
SMILES	Shiga toxin inh	NS1 function inh	FBPA Giardia inh	LmPK inhibitor	Cycloheximide cs
CCOC(=O)c1ccc(C(=O)OCC)nc1	35.3*	-0.1%	10.9%	-1.7%	16.3*
CO[C@]1(C2=NCCN2)COc2ccccc2O1	.	.	-2.0%	.	.
Cc1ccc(C)c(N2CCN(C(=O)CCC(=O)Nc3nnc(C(F)(F)F)s3)CC2)c1	3.1	-21.6%	.	8.5%	-1.2
O=c1sc2ccccc2n1COc1ccc(Cl)cc1	71.8	-1.7%	3.2%	-1.3%	35.0*
CC(=O)c1cccc(Nc2ccc(-c3ccccc3F)nn2)c1	93.6*	.	-10.4%	5.8%	37.7*
CC(=O)Nc1ccc(C(=O)NCCCOC(C)C)cc1	3.6	-3.7%	3.9%	0.8%	0.9
Cc1ccc(-c2cc(C(=O)NCc3cccs3)no2)cc1	23.1	9.4%	3.8%	-6.0%	9.1*
